# Shown are actives, neighbours in structure and some others; about 15% of the full set was active somewhere.
# ALOX12 inh = ALOX12 (human) lipoxygenase inhibition; P18054; purified 12hLO, xylenol orange hydroperoxide absorbance; Potency, µM (top dose mostly 108 µM), without a hit: top-dose activity change, negative = inhibition, usual class: inhibitors; hit rate 1.1% among 580,000
# Target sequence (P18054 whole entry, looked up): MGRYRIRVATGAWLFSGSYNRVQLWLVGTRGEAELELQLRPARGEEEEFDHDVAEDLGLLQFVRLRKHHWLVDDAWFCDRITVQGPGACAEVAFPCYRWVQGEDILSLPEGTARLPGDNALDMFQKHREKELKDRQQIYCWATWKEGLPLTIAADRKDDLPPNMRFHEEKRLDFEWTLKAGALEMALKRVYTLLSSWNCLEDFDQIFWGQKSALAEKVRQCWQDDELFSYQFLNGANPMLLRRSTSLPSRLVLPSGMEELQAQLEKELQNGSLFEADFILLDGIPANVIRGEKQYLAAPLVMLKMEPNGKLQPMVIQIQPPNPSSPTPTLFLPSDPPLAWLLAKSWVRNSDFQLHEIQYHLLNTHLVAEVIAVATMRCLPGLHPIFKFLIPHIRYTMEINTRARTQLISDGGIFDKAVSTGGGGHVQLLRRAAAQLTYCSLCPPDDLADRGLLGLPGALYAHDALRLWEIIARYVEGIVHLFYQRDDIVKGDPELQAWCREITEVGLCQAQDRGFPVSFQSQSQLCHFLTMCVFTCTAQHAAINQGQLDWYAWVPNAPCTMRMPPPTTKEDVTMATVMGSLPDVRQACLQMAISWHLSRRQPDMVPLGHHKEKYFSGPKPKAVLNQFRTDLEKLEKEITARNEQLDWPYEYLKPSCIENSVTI
#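 Purified human 12hLO (150 nM final) in 25 mM Hepes, 0.01% Triton X-100, pH 7.0 was preincubated 15 min at room temperature with compound. Then 40 uM arachidonic acid was added, 30 min. Hydroperoxide was read by Fe-XO absorbance ratio 573/405 nm.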
# TDP1 cell noCPT = qHTS for Inhibitors of human tyrosyl-DNA phosphodiesterase 1 (TDP1): qHTS in cells in absence of CPT; DT40 Tdp1-/- hTDP1 cells, no CPT, ATP luminescence, 48 h; Potency, µM (highest dose often 46.2 µM), inactives show at the top dose activity change, negative = growth inhibition, usual class: inhibitors; hit rate 15% among 420,000; AID 686978, 2013; also: nearly all actives have a fitted effect of over 55% in size
#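 Chicken DT40 Tdp1-/- cells complemented with human TDP1, screened without camptothecin (DMSO vehicle only), 400 cells/well. Compounds pin-transferred, cells incubated at 37 °C for at least 48 hr. Growth read as ATP-dependent luminescence (CellTiter-Glo, 30 min at RT).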
# ELG1 repair inh = blocks ELG1-dependent DNA repair in HEK293T cells; HEK293T ELG1-luciferase reporter, luminescence, 16 h; DNA damage induced by 5-fluorouridine; Potency, µM (series often up to 46.1 µM), for the others: at the top dose activity change, negative = inhibition, most hits filed as inhibitors; hit rate 2.3% among 330,000; also: nearly all actives have a fitted effect of over 55% in size
#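 5-Fluorouridine DNA damage + compound/DMSO, 2,000 cells/well, 16 h, 37 °C/5% CO2. ONE-Glo, 30 min RT, luminescence. Readout = decrease in reporter signal.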
# RORg inh = inhibitors of mouse ROR gamma transcriptional activity; P51450; Drosophila S2 Gal4-RORgamma UAS-luciferase reporter, 20 h; Potency, µM (highest dose often 53.6 µM), inactives show at the top dose activity change, negative = inhibition, hits mostly inhibitors; hit rate 5.4% among 310,000; AID 2551; also: nearly all actives have a fitted effect of over 60% in size
#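 Luminescence from a UAS-regulated Photinus luciferase reporter in stably transfected Drosophila Schneider cells is measured; decreased signal marks ROR gamma inhibition. Fusion expression is induced by 700 uM copper sulfate for 20 hr.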
# DT40 TDP1 CPT = DT40-hTDP1 cell growth loss with CPT. Potency, µM (top dose mostly 46.2 µM), without a hit: top-dose activity change, negative = growth inhibition, actives largely listed as inhibitors. chicken DT40 Tdp1-/-;hTDP1 cells + 20 nM CPT, ATP luminescence, 48 h. hit rate 12% among 420,000. AID 686979; also: nearly all actives have a fitted effect of over 55% in size
#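 Chicken DT40 Tdp1-/- cells stably complemented with human TDP1 were seeded at 400 cells/well in medium containing 20 nM camptothecin, exposed to pin-transferred compounds, and grown at 37 °C for at least 48 hr. Viability was read as ATP luminescence.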
# Gal4-VP16 FLuc = counter-screen for ROR gamma inhibitors: Gal4-VP16 reporter | Drosophila S2 Gal4-VP16 UAS-luciferase, luminescence, 20 h | Potency, µM (highest dose often 53.6 µM), inactives show top-dose activity, negative = inhibition, most hits filed as inhibitors | hit rate 3.5% among 310,000 | AID 2546;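 also: Gal4-VP16 expression switched on by copper sulfate through the metallothionein promoter; nearly all actives have a fitted effect of over 50% in size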
# Numbers without * were called inactive; ? = inconclusive; . = not tested or not shown; [ ] = dose if it differs, or a comment. Calls follow the shape of the dose curve; as a rule, active = well fitted curve in the direction sought with a large enough effect; inconclusive = small, poorly fitted or top-dose-only effect, or another doubt; inactive = no such curve, though single readings can be large; an effect the other way counts as inactive or inconclusive. % is scaled to controls: 0 for no effect and ±100 for the full control effect; potency is read from the fitted curve at half-maximal effect.
SMILES,ALOX12 inh,TDP1 cell noCPT,ELG1 repair inh,RORg inh,DT40 TDP1 CPT,Gal4-VP16 FLuc
CCN(CC(=O)Nc1ccccc1C(F)(F)F)C(=O)Cc1ccc2ccccc2c1,-5%,.,.,.,.,.
CCOc1ccccc1CNC(=O)c1ccc2c(c1)N(CC)CCS2,-11%,9.2µM*,-12%,31%,15µM*,-5%
O=C(C1CCN(Cc2ccc(OCc3ccccc3)cc2)CC1)N1CCCC1,?,-25%,?,-36%,-52%,-1%
CN(Cc1cnn(C)c1)C(=O)c1csc2nc(-c3cccc(C(F)(F)F)c3)cn12,21%,.,.,.,.,.
O=C(c1cc(C2CC2)nn1-c1ccccc1)N1CCN(Cc2ccc(Cl)cc2)CC1,-18%,12µM*,?,.,18µM*,.
CN1CCN(CCNC(=O)CC2CCN(C(=O)c3ccc4nc(-c5ccccc5)oc4c3)CC2)CC1,37%,.,.,.,.,.
COc1ccccc1[C@@]1(C)ON(c2ccccc2C(F)(F)F)C1=O,4%,?,18µM*,.,?,.
CC(=O)c1cccc(NC(=O)C(Sc2ccc(C(F)(F)F)cn2)c2ccccc2)c1 (configuration not stated),-43%,.,.,.,.,.
CN(CC1CCCO1)S(=O)(=O)c1ccc(C(=O)Nc2ccccc2F)cc1 (configuration not stated),10%,?,.,.,1%,.
Cc1cc(C)cc(OCC(=O)Nc2sc3c(c2C(=O)N2CCOCC2)CCCC3)c1,-7%,.,.,.,.,.
Cc1cc(C)cc(NC(=O)CSCc2cc(=O)c3ccccc3[nH]2)c1,-4%,.,.,.,.,.
CCOc1ccc(NC(=O)c2sc3nc4c(c(-c5ccc(OC)cc5)c3c2N)C(=O)CC(C)(C)C4)cc1,-26%,?,.,.,?,.
C[C@@H](OC(=O)c1[nH]cnc1C(=O)NCc1ccc(CNC(=O)OC(C)(C)C)cc1)c1ccccc1,?,16µM*,13µM*,.,21µM*,.
Cn1c(/C=C/c2cccc([N+](=O)[O-])c2)c([N+](=O)[O-])c(=O)n(C)c1=O,23%,15µM*,?,16µM*,?,?
CN1CCN(c2nc3nnnn3c3sc4c(c23)CCN(Cc2ccccc2)C4)CC1,-2%,.,.,.,.,.
Cc1noc2ncnc(N3CCCC(C(=O)Nc4cccc(C(F)(F)F)c4)C3)c12 (configuration not stated),-3%,18µM*,.,.,15µM*,.
Cc1nc(N2CCC(C)CC2)c2c(C)c(C(=O)Nc3ccccc3C(F)(F)F)sc2n1,-2%,?,15µM*,4%,?,-8%
CC(C(=O)NC(=O)NC1CCCCC1)N1CCN(C(c2ccccc2)c2ccccc2)CC1 (configuration not stated),?,15µM*,?,6%,23µM*,11%
C#CC[N+]1(CC#Cc2ccc(C)cc2)CCCCC1,-13%,3.3µM*,-20%,-2%,2.3µM*,4%
COc1ccc(OC)c(NC(=O)CSc2nc(N3CCOCC3)nc(N3CCOCC3)n2)c1,500%,?,-19%,-38%,?,-5%
CN1CCN(c2ncc3nc(CCc4ccccc4)c(=O)n(Cc4ccc(F)cc4)c3n2)CC1,?,15µM*,.,-44%,?,-25%
Cc1sc2ncnc(N3CCC(C(=O)Nc4ccccc4C(C)(C)C)CC3)c2c1C,-10%,13µM*,9.2µM*,.,21µM*,.
CN(C)c1ccc(-c2c3ccccc3nc3ccccc23)cc1,.,-25%,.,.,?,.
Fc1ccc(F)c(C2=NNC(=Nc3ccccc3F)SC2)c1,-28%,16µM*,?,?,?,?
CSc1ccccc1NC(=O)CN(C)CC(=O)Nc1ccccc1C(F)(F)F,19%,-22%,?,8.9µM*,-17%,3%[10 µM]
SMILES,ALOX12 inh,TDP1 cell noCPT,ELG1 repair inh,RORg inh,DT40 TDP1 CPT,Gal4-VP16 FLuc
O=C(CSCc1ccc(F)cc1)N1CCc2c([nH]c3ccccc23)C1c1ccc(F)cc1 (configuration not stated),0%,18µM*,.,.,18µM*,.
Cc1ccc(S(=O)(=O)N2CCN(c3ncnc4c3nnn4-c3ccccc3)CC2)c(C)c1,-1%,.,.,.,.,.
NC(=S)N=Nc1c(O)n(CC(=O)Nc2ccccc2)c2ccccc12,0%,-10%,-3%,?,-22%,-15%
CCOc1ccccc1NC(=O)c1ccc2c(Cl)c3c(nc2c1)CCCC3,-13%,23µM*,.,.,?,.
CCCCC(=O)N1CCN(c2nc3ccc(Br)cc3s2)CC1,6%,15µM*,?,?,16µM*,-14%
Cc1ccc(NC(=O)c2c(C)oc3ncnc(N4CCCCC4)c23)cc1Cl,-11%,16µM*,.,.,16µM*,.
CC1(C)[C@H]2CC[C@@H](CNC(=O)c3cccc4[nH]ccc34)[C@@H]1C2,1%[176 µM],.,.,.,.,.
Cc1ccc(C(NC(c2ccccc2)c2ccccc2)C(=O)O)cc1 (configuration not stated),9%,.,.,.,.,.
CC(O)/C=C/c1cccc[n+]1C (configuration not stated),18µM*,2%,0%,-3%,-14%,-6%
COc1ccc2ccc(O)c(CN(C)CC(=O)Nc3ccccc3C(F)(F)F)c2c1,7.1µM*,?,1%,?,21µM*,-13%
CC1(c2ccccc2)N(Cc2ccccc2)C(=O)OC12CCN(Cc1cccc(O)c1)CC2 (configuration not stated),-29%,.,.,.,.,.
CCNC(=S)NCc1ccc2c(c1)OCO2,15%,-16%,3%,-31%,-1%,-18%
Oc1cc(-c2cccs2)cc2c1OCCN(Cc1cn[nH]c1-c1ccc(Cl)cc1)C2,-4%,?,.,.,18µM*,.
COCC(C)n1c(C)cc(C(=O)COC(=O)CCc2nc3ccccc3c(=O)[nH]2)c1C (configuration not stated),-1%,-22%,5%,-14%,6%,-3%
CN(CC(=O)Nc1ccc(Cl)c(C(F)(F)F)c1)C(=O)c1ccc(OCC2CCCO2)cc1 (configuration not stated),-12%,16µM*,-16%,.,18µM*,.
Cc1c(C(=O)OCCOc2ccccc2)[nH]c2c1C(=O)CC(c1ccccc1)C2 (configuration not stated),2%,0.15µM*,.,.,0.23µM*,.
CC1C(=O)Nc2ccc(S(=O)(=O)NCCc3ccc(Cl)cc3)cc2NC1=O (configuration not stated),15%,?,3%,1%,?,0%
COc1ccccc1/C=C/C(=O)c1cc(F)ccc1OC(=O)c1ccccc1Br,8%,.,.,.,.,.
CCc1ccc(NC(=O)CCn2c(=O)c3cccn3c3ccccc32)cc1,29%,18µM*,-20%,?,23µM*,-3%
